In PubChem BioAssay (NCATS):
Records with an inconclusive call do not appear. Calls come from the whole dose curve; as a rule, active = well fitted curve in either direction with a large enough effect (not every such curve was filed as active); inconclusive = small, poorly fitted or top-dose-only effect, or another doubt; inactive = flat fitted curve, though single readings scatter.

Assay: AP1 Signaling Pathway (AID 357);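 note: ME-180 reporter cells stimulated with EGF at its EC50 level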
Conditions: ME-180 (cervical carcinoma) AP-1-bla reporter, EGF-induced, beta-lactamase ratio, 5 h; at 17.2 µM (top of the series) unless noted
Outline: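 A ratiometric CCF4 readout (405 nm excitation; 460 and 530 nm emission) quantified AP-1-driven beta-lactamase in ME-180 cells after 5 h with compound and EC50 EGF; AC50 values were derived for activators and inhibitors.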
% is set by controls: 0 for no effect and ±100 for the full control effect.

Activity change, negative = inhibition, inactive:
Oc1ccc(Br)cc1-c1cc(-c2ccccc2F)[nH]n1 13.3%
CCN1CC2=C(OC(N)=C(C#N)C2c2ccccc2)/C(=C\c2ccccc2)C1 (centres undefined) -16.4%
CCCc1nc(NC2CCCCC2)c(C#N)c2c1COC(C)(C)C2 16.4%
N#Cc1c(N2CCOCC2)nc(N2CCCCC2)c2c1CCN(C1CCCCC1)C2 -8.29%
CN(C)C(=O)COn1c(SCC(=O)N(C)C)nc2ccccc2c1=O 6.36%
Cc1ccc(CNc2oc(COc3ccccc3Cl)nc2C#N)cc1 39.1%
CCCSc1nnc2n(-c3ccccc3OC)c(=O)c3c4c(sc3n12)CCC4 3.26%
COc1ccccc1N1CCN(CCCCOc2ccc(F)cc2)CC1 18.8%
CCOC(=O)c1[nH]c2ccccc2c1N=C(C)N(CC)CC 4.17%
Nc1nnnn1/N=C/c1ccco1 2.89%
COC(=O)c1cc(=O)n2c(-c3ccc(OC)cc3)csc2n1 -2.63%
O=C(NCCN1CCCCC1)/C(=N\O)c1ccccc1 -7.56%
CC(C)c1nc2sc3c(c2c(=O)o1)CCCC3 -7.93%
Cc1cc(=O)oc2c(CN3CCC(C)CC3)c(O)c(Cl)cc12 22.4%
Nc1c2c(nc3ccccc13)N(C1CCCCC1)CC2 13.8%
CCN(CC)CCNc1nc(-c2ccco2)c2c(c1C#N)CC(C)(C)OC2 12.8%
CC(C)(C)OC(=O)NCCC(=O)Oc1ccc2ccc(=O)oc2c1 16.1%
Cc1nn(CC(=O)NCCN2CCOCC2)c(=O)c2ccccc12 5.98%
CCCSc1nc(N2CCCC2)c2c(c1C#N)CC(C)(C)OC2 -3.22%
CCC(C)Nc1nc(-c2cccc(OC)c2O)nc2ccccc12 (centres undefined) -28.3%
Cc1ccc(N2C(=O)CC(N(O)C3CC(=O)N(c4ccc(C)cc4)C3=O)C2=O)cc1 (centres undefined) -20.5%
COc1ccc(C2C(C#N)=C(SC)NC3=C2C(=O)CC(C)(C)C3)cc1 (centres undefined) -6.47%
CN(C)CCCN1C(=O)C(=O)/C(=C(/O)c2ccccc2)C1c1ccccn1 (centres undefined) 7%
Cc1c(C)c2cc(Cl)c(O)c(CN3CCCCC3)c2oc1=O 17.2%
CCCSc1nnc2n(C)c(=O)c3c4c(sc3n12)CCC4 -1.82%
Fc1ccc(-c2cnc[nH]2)cc1 3.07%
CCCc1cc(C(=O)Cc2ccc(F)cc2)c(O)cc1O -28%
CCc1nnc(NC(=O)CSc2nc(C)c3c(c2C#N)CCCC3)s1 -12.7%
CC(C)Cc1nc(N2CCCCC2)c(C#N)c2c1CCC2 28.8%
Cc1ccc(C)c(OCc2nnc(NC(=O)c3ccco3)s2)c1 -0.273%
O=C(c1cccs1)N1CCC(N2CCN(c3ccccc3)CC2)CC1 9.88%
COc1cccc(NC(=O)C2CC(=O)n3cnnc3S2)c1 (centres undefined) -17.5%
O=C(Nc1nc(NC(=O)c2ccco2)n(-c2ccccc2)n1)c1ccccc1 -13.5%
Cc1cccc(N(Cc2cc3ccccc3[nH]c2=O)C(=O)c2ccco2)c1C -19.9%
Cc1cccn2c(=O)c3cc(C(N)=S)c(=N)n(CCCOC(C)C)c3nc12 -0.111%
COCCCNC(=O)c1c(N)n(/N=C/c2cccnc2)c2nc3ccccc3nc12 -15.5%
CCCCOc1ccc(C(=O)OC2CC(C)N(C)CC2C)cc1 (centres undefined) 5.59%
COc1ccc2c(c1OC)C(=O)N1c3ccccc3C(=O)N(c3ccccc3F)C21 (centres undefined) -4.99%
C=CCn1c(=S)[nH]c2nc3c(cc2c1=O)CCCC3 -14.7%
